Results reported in PubChem BioAssay (Tox21).
Inconclusive results are not listed. The source made the active and inactive calls. Unless noted, the call rests on the fitted dose curve; in most records, active means well fitted curve in the direction sought with a large enough effect in the repeat runs; inconclusive means weak or mixed curves; inactive means no such curve, though single readings can be large; an effect the other way counts as inactive or inconclusive.

Key:
[1] = qHTS assay to identify small molecule antagonists of the vitamin D receptor (VDR) signaling pathway - cell viability counter screen (AID 743225); further: on the % scale 0 is the no-effect control and ±100 the full control effect; nearly all actives have a fitted effect of over 50% in size
Summary of the method: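 Parallel cytotoxicity test: VDR-UAS-bla HEK 293T, 3 nM (final) 1-alpha,25-dihydroxyvitamin D3 with test compound, 16 h, 37C. Endpoint is CellTiter-Glo luminescence in the same wells.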

[2] = qHTS assay to identify small molecule agonists of the NFkB signaling pathway - cell viability counter screen (AID 1159515; calls by dose curve; further: series mostly up to about 61 µM; on the % scale 0 is the no-effect control and ±100 the full control effect; nearly all actives have a fitted effect of over 55% in size)
Summary of the method: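 Viability in NFkB-bla ME-180 cells was measured by CellTiter-Glo luminescence, 30 min room temperature, in wells already treated 5 hr with compounds and read for reporter FRET.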

[3] = qHTS assay to identify small molecule agonists of the endoplasmic reticulum stress response signaling pathway (AID 1159516; active means well fitted activation curve with a large enough effect in the signal ratio in the repeat runs, not every such curve was filed as active; the % refers to the signal ratio; further: on the % scale 0 is the no-effect control and ±100 the full control effect)
Summary of the method: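 ER stress element reporter (bla) in HeLa. 1,500 cells/well, overnight attachment; 5 hr compound; 2 hr RT substrate; dual-emission fluorescence.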

[4] = qHTS assay to identify small molecule agonists of the endoplasmic reticulum stress response signaling pathway - cell viability counter screen (AID 1159517; calls by dose curve;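 further: HeLa cells carrying an ER stress response element beta-lactamase reporter; series mostly up to about 61 µM; on the % scale 0 is the no-effect control and ±100 the full control effect; nearly all actives have a fitted effect of over 50% in size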)
Summary of the method: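 ESRE-bla HeLa cells, 1,500 per well, seeded overnight then treated with compounds for 5 hr at 37 C. After the beta-lactamase read, viability in the same wells is measured by CellTiter-Glo luminescence after 30 min at room temperature.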

[5] = qHTS assay to identify small molecule antagonists of the retinoid-related orphan receptor gamma (ROR-gamma) signaling pathway - cell viability counter screen (AID 1159520); further: on the % scale 0 is the no-effect control and ±100 the full control effect; nearly all actives have a fitted effect of over 50% in size
Summary of the method: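 Tet-on ROR gamma CHO cells were given compounds for 2 hr, then doxycycline hyclate at 1 uM final, and incubated 16 hr at 37 C. Viability was measured as ATP content by CellTiter-Glo luminescence.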

[6] = target: Nuclear receptor ROR-gamma (Homo sapiens) (UniProt P51449); experiment: qHTS assay to identify small molecule antagonists of the retinoid-related orphan receptor gamma (ROR-gamma) signaling pathway (AID 1159521;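 further: CHO cells with doxycycline inducible ROR-gamma driving an RORE luciferase reporter; top concentration of the series differs between compounds; on the % scale 0 is the no-effect control and ±100 the full control effect; nearly all actives have a fitted effect of over 50% in size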)
Summary of the method: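 Decreased RORE-driven luciferase luminescence indicates antagonism. Tet-on RORγ CHO cells received compound, then 1 uM final doxycycline 2 h later; signal read after 16 h incubation.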

[7] = qHTS assay to identify small molecule agonists of the AP-1 signaling pathway - cell viability counter screen (AID 1159525; calls by dose curve; further: nearly all actives have a fitted effect of over 55% in size)
Summary of the method: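 AP-1-bla ME-180 cells in Opti-MEM with 0.5% dialyzed FBS, compound exposure 5 h at 37 C in 15-point titration. Viability read in the same wells as ATP content by CellTiter-Glo luminescence, normalised to tetra-n-octylammonium bromide and DMSO controls.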

[8] = qHTS assay to identify small molecule agonists of the AP-1 signaling pathway (AID 1159526; calls by dose curve; further: on the % scale 0 is the no-effect control and ±100 the full control effect)
[9] = target: Retinoic acid receptor RXR-alpha (Homo sapiens) (UniProt P19793); experiment: qHTS assay to identify small molecule agonists of the RXR signaling pathway (AID 1159527; calls by dose curve; further: on the % scale 0 is the no-effect control and ±100 the full control effect; nearly all actives have a fitted effect of over 35% in size)
Sequence of Retinoic acid receptor RXR-alpha (Homo sapiens) (P19793 whole entry, looked up): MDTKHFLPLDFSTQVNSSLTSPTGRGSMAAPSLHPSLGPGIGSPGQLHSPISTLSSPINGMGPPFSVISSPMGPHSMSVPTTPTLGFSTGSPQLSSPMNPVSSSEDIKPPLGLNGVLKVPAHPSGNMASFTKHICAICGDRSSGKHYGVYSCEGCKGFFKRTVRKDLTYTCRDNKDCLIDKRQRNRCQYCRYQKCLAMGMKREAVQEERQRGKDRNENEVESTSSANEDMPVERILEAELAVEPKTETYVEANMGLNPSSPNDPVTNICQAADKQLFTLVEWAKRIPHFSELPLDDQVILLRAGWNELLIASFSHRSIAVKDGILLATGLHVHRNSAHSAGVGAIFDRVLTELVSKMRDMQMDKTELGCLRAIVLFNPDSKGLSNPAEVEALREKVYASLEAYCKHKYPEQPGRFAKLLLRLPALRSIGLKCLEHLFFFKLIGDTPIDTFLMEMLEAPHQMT
Summary of the method: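 16 hr incubation of compound-treated RXR-alpha-UAS-bla HEK 293T cells (2% charcoal-stripped FBS, 37 C) preceded a 2 hr room-temperature LiveBLAzer FRET substrate step and blue/green fluorescence measurement.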

[10] = qHTS assay to identify small molecule agonists of the RXR signaling pathway - cell viability counter screen (AID 1159529)
Summary of the method: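 In this parallel viability measure, GeneBLAzer RXR-alpha HEK 293T cells (2% charcoal-stripped FBS) were given a 5 hr preincubation, treated with compounds 16 hr at 37 C, and read by CellTiter-Glo luminescence.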

[11] = qHTS assay to identify small molecule antagonists of the retinoid acid receptor (RAR) signaling pathway - cell viability counter screen (AID 1159551); further: on the % scale 0 is the no-effect control and ±100 the full control effect; nearly all actives have a fitted effect of over 35% in size
Summary of the method: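 Following overnight attachment, C3RL4 reporter cells received DMSO-dissolved compounds and then retinol (1 uM final). Six hours later at 37 C, ATP content was measured by CellTiter-Glo luminescence.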

[12] = qHTS assay to identify small molecule antagonists of the retinoic acid receptor (RAR) signaling pathway (AID 1159552)
Summary of the method: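 C3RL4 RARE-luc cells, overnight plating; retinol 1 uM final added right after compound; 6 hr 37 C; luciferase read at 30 min RT.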

[13] = qHTS assay to identify small molecule agonists of the retinoic acid receptor (RAR) signaling pathway (AID 1159553); further: on the % scale 0 is the no-effect control and ±100 the full control effect
Summary of the method: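 Cell line C3RL4, RARE luciferase reporter. Treatment: compounds in DMSO, 6 hr, 37 C, 5% CO2, after overnight plating. Detection: luminescence, 30 min RT after reagent.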

[14] = qHTS assay to identify small molecule antagonists of the estrogen related receptor (ERR) signaling pathway from Tox21 library - cell viability counter screen (AID 1224834); further: on the % scale 0 is the no-effect control and ±100 the full control effect; nearly all actives have a fitted effect of over 30% in size
Summary of the method: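 Viability readout (CellTiter-Fluor fluorescence, 30 min at 37 C) multiplexed with the ERR assay; cells treated 17.5 h at 37 C with compounds delivered in DMSO.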

[15] = target: Luciferin 4-monooxygenase (Photinus pyralis) (UniProt P08659); experiment: qHTS assay to identify small molecule inhibitors of firefly luciferase (AID 1224835); further: series mostly up to about 120 µM; on the % scale 0 is the no-effect control and ±100 the full control effect; nearly all actives have a fitted effect of over 25% in size
Sequence of Luciferin 4-monooxygenase (Photinus pyralis) (P08659 whole entry, looked up): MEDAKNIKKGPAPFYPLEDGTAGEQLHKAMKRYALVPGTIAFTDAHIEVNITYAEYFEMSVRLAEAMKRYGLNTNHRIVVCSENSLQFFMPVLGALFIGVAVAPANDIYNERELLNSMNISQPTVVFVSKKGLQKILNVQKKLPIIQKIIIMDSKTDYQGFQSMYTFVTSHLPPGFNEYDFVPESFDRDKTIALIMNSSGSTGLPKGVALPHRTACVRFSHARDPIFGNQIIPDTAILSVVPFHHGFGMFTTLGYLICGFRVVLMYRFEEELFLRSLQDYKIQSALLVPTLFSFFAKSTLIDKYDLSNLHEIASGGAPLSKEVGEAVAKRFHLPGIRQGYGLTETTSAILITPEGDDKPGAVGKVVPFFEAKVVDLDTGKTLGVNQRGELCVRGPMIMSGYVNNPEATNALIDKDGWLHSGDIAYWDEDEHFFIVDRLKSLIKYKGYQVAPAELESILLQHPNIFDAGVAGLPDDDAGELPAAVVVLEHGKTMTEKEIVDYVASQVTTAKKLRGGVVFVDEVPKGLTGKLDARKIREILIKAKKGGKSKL
Summary of the method: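 Biochemical qHTS: compounds run as interplate titrations against purified firefly enzyme, with D-luciferin and ATP each at its KM concentration. Light output recorded by CCD imaging.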

[16] = qHTS assay to identify small molecule agonists of the constitutive androstane receptor (CAR) signaling pathway - cell viability counter screen (AID 1224836); further: series mostly up to about 92 µM; on the % scale 0 is the no-effect control and ±100 the full control effect; nearly all actives have a fitted effect of over 45% in size
Summary of the method: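 Using CellTiter-Fluor, viability of HepG2 cells harbouring hCAR and CYP2B6-2.2kb was measured following 23 h incubation with a 15-concentration compound series plus PK11195 (0.75 uM final).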

[17] = qHTS assay to identify small molecule antagonists of the constitutive androstane receptor (CAR) signaling pathway - cell viability counter screen (AID 1224837); further: series mostly up to about 92 µM; on the % scale 0 is the no-effect control and ±100 the full control effect; nearly all actives have a fitted effect of over 45% in size
Summary of the method: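 Fluorescence from CellTiter-Fluor served as the viability signal. Human hepatoma HepG2 cells stably bearing hCAR and CYP2B6-2.2kb received compound plus CITCO (50 nM final) for 23 hr.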

[18] = target: Nuclear receptor subfamily 1 group I member 3 (Homo sapiens) (UniProt Q14994); experiment: qHTS assay to identify small molecule antagonists of the constitutive androstane receptor (CAR) signaling pathway (AID 1224838);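 further: HepG2 cells stably expressing hCAR with CYP2B6 luciferase reporter stimulated by CITCO; on the % scale 0 is the no-effect control and ±100 the full control effect; nearly all actives have a fitted effect of over 40% in size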
Sequence of Nuclear receptor subfamily 1 group I member 3 (Homo sapiens) (Q14994 whole entry, looked up): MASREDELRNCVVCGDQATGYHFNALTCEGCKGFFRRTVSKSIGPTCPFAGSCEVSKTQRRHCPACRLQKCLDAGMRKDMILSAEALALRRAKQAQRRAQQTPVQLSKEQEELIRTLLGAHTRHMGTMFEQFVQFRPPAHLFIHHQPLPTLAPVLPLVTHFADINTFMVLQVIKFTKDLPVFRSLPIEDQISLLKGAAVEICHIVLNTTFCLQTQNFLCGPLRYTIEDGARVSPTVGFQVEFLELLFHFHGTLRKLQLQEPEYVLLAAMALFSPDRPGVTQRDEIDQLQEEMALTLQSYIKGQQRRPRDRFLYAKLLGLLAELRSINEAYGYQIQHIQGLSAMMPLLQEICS
Summary of the method: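 Quantitative HTS in double-stable HepG2-CYP2B6-hCAR cells. After 4 h plating, cells get compound (15 concentrations) and CITCO at 50 nM final, incubate 24 h at 37 C, then ONE-Glo luminescence is read.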

[19] = target: Nuclear receptor subfamily 1 group I member 3 (Homo sapiens) (UniProt Q14994); experiment: qHTS assay to identify small molecule agonists of the constitutive androstane receptor (CAR) signaling pathway (AID 1224839);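 further: HepG2 cells stably carrying human CAR and a CYP2B6 luciferase reporter; series mostly up to about 92 µM; on the % scale 0 is the no-effect control and ±100 the full control effect; nearly all actives have a fitted effect of over 15% in size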
Summary of the method: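 Double-stable HepG2 cells (hCAR, CYP2B6-2.2kb) seeded 4 h before compound addition. Exposure 24 h with 0.75 uM PK11195 final. Luciferase detected by ONE-Glo.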

[20] = qHTS assay to identify small molecule antagonists of the estrogen related receptor signaling pathway with the pleiotropic PPARgamma coactivator (PGC) from Tox21 10K library - cell viability counter screen (AID 1224840; active means well fitted cell-killing curve with a large enough effect in the repeat runs, not every such curve was filed as active; further: on the % scale 0 is the no-effect control and ±100 the full control effect; nearly all actives have a fitted effect of over 40% in size)
Summary of the method: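 Compounds in DMSO, alongside positive and negative controls, were pinned onto PGC/ERR cells (2,000 per well). Exposure lasted 17.5 hours at 37 C, followed by a 30-minute CellTiter-Fluor incubation and fluorescence reading.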

CC(C)(C)c1ccc(N)cc1
inactive: outcome [1] | outcome [2] | Potency [3] | outcome [4] | outcome [5] | outcome [6] | outcome [7] | Potency [8] | Potency [9] | Potency [10] | outcome [11] | outcome [12] | Potency [13] | outcome [14] | Potency [15] | outcome [16] | outcome [17] | outcome [18] | Potency [19] | outcome [20]

C[C@@H]1CC[C@@]2(OC1)O[C@H]1C[C@H]3[C@@H]4CC[C@H]5C[C@@H](O)CC[C@]5(C)[C@H]4CC(=O)[C@]3(C)[C@H]1[C@@H]2C
inactive: activity, negative = cytotoxic [2] 6.74% [at 6.95 µM] | activation [3] 3.05% [at 6.95 µM] | activity change, negative = cytotoxicity [4] -1.94% [at 6.95 µM] | activity, negative = cytotoxicity [5] 4% [at 8.39 µM] | activity change, negative = inhibition [6] 0.0168% [at 8.39 µM] | viability change, negative = cytotoxic [7] 2.16% [at 6.97 µM] | activation [8] -4.54% [at 6.97 µM] | activation [9] 2.2% [at 6.98 µM] | activity change, negative = cytotoxicity [10] -0.0245% [at 6.97 µM] | activity change, negative = cytotoxicity [11] -1.39% [at 8.39 µM] | activity, negative = inhibition [12] -0.792% [at 8.39 µM] | activation [13] 0.12% [at 8.36 µM] | viability change, negative = cytotoxic [14] 0.595% [at 8.39 µM] | activity change, negative = inhibition [15] 8.12% [at 10.5 µM] | viability change, negative = cytotoxic [16] 0.858% [at 8.39 µM] | activity change, negative = cytotoxicity [17] 4.92% [at 8.39 µM] | activity, negative = inhibition [18] -17.4% [at 8.39 µM] | activation [19] 0.221% [at 8.39 µM] | viability change, negative = cytotoxic [20] -2.49% [at 8.39 µM]

C=CCN1CCc2nc(N)sc2CC1
inactive: outcome [2] | Potency [3] | outcome [4] | outcome [5] | outcome [6] | outcome [7] | Potency [8] | Potency [9] | Potency [10] | outcome [11] | outcome [12] | Potency [13] | outcome [14] | Potency [15] | outcome [16] | outcome [17] | outcome [18] | Potency [19] | outcome [20]

CN(C)CCC[C@@]1(c2ccc(F)cc2)OCc2cc(C#N)ccc21
inactive: outcome [2] | Potency [3] | outcome [4] | outcome [5] | outcome [6] | outcome [7] | Potency [8] | Potency [9] | Potency [10] | outcome [11] | outcome [12] | Potency [13] | outcome [14] | Potency [15] | outcome [16] | outcome [17] | outcome [18] | Potency [19] | outcome [20]

O=C[C@@H](O)[C@H](O)[C@H](O)CO
inactive: outcome [1] | outcome [2] | Potency [3] | outcome [4] | outcome [5] | outcome [6] | outcome [7] | Potency [8] | Potency [9] | Potency [10] | outcome [11] | outcome [12] | Potency [13] | outcome [14] | Potency [15] | outcome [16] | outcome [17] | outcome [18] | Potency [19] | outcome [20]

Cc1ccccc1C#N
inactive: outcome [2] | Potency [3] | outcome [4] | outcome [5] | outcome [6] | outcome [7] | Potency [8] | Potency [9] | Potency [10] | outcome [11] | outcome [12] | Potency [13] | outcome [14] | Potency [15] | outcome [16] | outcome [17] | outcome [18] | Potency [19] | outcome [20]

CCCC(=O)C(CC)Sc1ccoc1C (stereo unspecified)
inactive: outcome [2] | Potency [3] | outcome [4] | outcome [5] | outcome [6] | outcome [7] | Potency [8] | Potency [9] | Potency [10] | outcome [11] | outcome [12] | Potency [13] | outcome [14] | Potency [15] | outcome [16] | outcome [17] | outcome [18] | Potency [19] | outcome [20]

COC(=O)c1ccccc1Cl
inactive: outcome [1] | outcome [2] | Potency [3] | outcome [4] | outcome [5] | outcome [6] | outcome [7] | Potency [8] | Potency [9] | Potency [10] | outcome [11] | outcome [12] | Potency [13] | outcome [14] | Potency [15] | outcome [16] | outcome [17] | outcome [18] | Potency [19] | outcome [20]

Cc1cc(O)c(Cl)cc1C
inactive: outcome [1] | outcome [2] | Potency [3] | outcome [4] | outcome [5] | outcome [6] | outcome [7] | Potency [8] | Potency [9] | Potency [10] | outcome [11] | outcome [12] | Potency [13] | outcome [14] | Potency [15] | outcome [16] | outcome [17] | outcome [18] | Potency [19] | outcome [20]

CCOC(=O)CN1CCCC1=O
inactive: outcome [1] | outcome [2] | Potency [3] | outcome [4] | outcome [5] | outcome [6] | outcome [7] | Potency [8] | Potency [9] | Potency [10] | outcome [11] | outcome [12] | Potency [13] | outcome [14] | Potency [15] | outcome [16] | outcome [17] | outcome [18] | Potency [19] | outcome [20]

CC(=O)O[C@@H]1CC2C3CCc4cc(OC(=O)c5ccccc5)ccc4C3CCC2(C)[C@H]1OC(C)=O (stereo partly specified)
inactive: outcome [1] | outcome [2] | Potency [3] | outcome [4] | outcome [5] | outcome [6] | outcome [7] | Potency [8] | Potency [9] | Potency [10] | outcome [11] | outcome [12] | Potency [13] | outcome [14] | Potency [15] | outcome [16] | outcome [17] | outcome [18] | outcome [20]

C[C@@H](CN1CC(=O)NC(=O)C1)N1CC(=O)NC(=O)C1
inactive: outcome [1] | outcome [2] | Potency [3] | outcome [4] | outcome [5] | outcome [6] | outcome [7] | Potency [8] | Potency [9] | Potency [10] | outcome [11] | outcome [12] | Potency [13] | outcome [14] | Potency [15] | outcome [16] | outcome [17] | outcome [18] | outcome [20]

Nc1cc(S(=O)(=O)O)ccc1O
inactive: outcome [1] | outcome [2] | Potency [3] | outcome [4] | outcome [5] | outcome [6] | outcome [7] | Potency [8] | Potency [9] | Potency [10] | outcome [11] | outcome [12] | Potency [13] | outcome [14] | Potency [15] | outcome [16] | outcome [17] | outcome [18] | Potency [19] | outcome [20]

CC(C)CC(O)Cc1ccccc1 (stereo unspecified)
inactive: outcome [2] | Potency [3] | outcome [4] | outcome [5] | outcome [6] | outcome [7] | Potency [8] | Potency [9] | Potency [10] | outcome [11] | outcome [12] | Potency [13] | outcome [14] | Potency [15] | outcome [16] | outcome [17] | outcome [18] | outcome [20]
